Records with an inconclusive call do not appear. Calls of active or inactive are those of the source. Unless noted, the call rests on the fitted dose curve; in most records, active means well fitted curve in either direction with a large enough effect (not every such curve was filed as active); inconclusive means small, poorly fitted or top-dose-only effect, or another doubt; inactive means flat fitted curve, though single readings scatter.
Columns and labels:
[1] = target: Lysosomal acid glucosylceramidase (Homo sapiens) (UniProt P04062); test: Glucocerebrosidase-p2 (AID 348; in the data active means potency below about 10 µM; further: potency means the concentration at half of the fitted maximal effect); conditions: purified GBA, blue fluorogenic substrate, 40 min
In short: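 Normal human glucocerebrosidase (0.2 nM) with blue fluorogenic substrate (80 uM final) in citrate/phosphate pH 5.9 with 10mM sodium taurocholate, 0.01% tween-20; 40 min RT, NaOH/glycine stop; fluorescence Ex 365/Em 440; AC50 from a titration from 0.6 nM upwards.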

[2] = AP1 Signaling Pathway (AID 357); conditions: ME-180 AP-1-bla reporter, EGF-induced, beta-lactamase ratio, 5 h; at 7.69 µM (top of the series) unless noted; further: on the % scale 0 is the no-effect control and ±100 the full control effect
In short: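 ME-180 cells with beta-lactamase reporter under AP-1 response element, stimulated with EC50 EGF; compounds tested in titration series, 5 h at 37 °C. CCF4 substrate added 2.5 h at room temperature; 460/530 nm emission ratio gave %activity and AC50.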

[3] = target: Cytochrome P450 1A2 (Homo sapiens) (UniProt P05177); test: p450-cyp1a2 (AID 410; calls by dose curve; further: potency means the concentration at half of the fitted maximal effect;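 on activity change, negative = inhibition: -100% = full effect of reference inhibitor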); conditions: recombinant CYP1A2, luciferin-ME demethylation, luminescence; series mostly up to 11.4 µM
In short: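 Read-out is luminescence from luciferin produced by CYP1A2 demethylation of Luciferin-ME (100uM, at Km). Detection reagent stopped the 60 min NADPH-dependent reaction; signals were normalized to 57 uM furafylline.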

[4] = NFAT Signaling Pathway (AID 444); conditions: Jurkat NFAT-bla M1, carbachol, beta-lactamase ratio, 5 h; at 7.69 µM (top of the series) unless noted;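 further: carbachol stimulus at about its EC50 of 1 µM final; on the % scale 0 is the no-effect control and ±100 the full control effect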
In short: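 Jurkat cells carrying an NFAT-driven β-lactamase reporter and co-transfected muscarinic M1 receptor were treated with compound plus carbachol (1 uM final, an EC50 level) for 5 h at 37 °C. CCF4 loading followed for 1 h at RT; 460/530 nm ratio gave %activity.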

[5] = Stat Signaling Pathway (AID 446); conditions: ME-180 SIE beta-lactamase reporter, IL-6 stimulated, 5 h; at 7.69 µM (top of the series) unless noted;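 further: ME-180 cervical cancer cells given 40 pM IL-6 alongside compound; SIE-controlled beta-lactamase reporter measured as 460/530 nm FRET emission ratio; on the % scale 0 is the no-effect control and ±100 the full control effect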
In short: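 Emission at 460 and 530 nm (excitation 405 nm) reports SIE-controlled beta-lactamase in ME-180 cells. Cells received compound with 40 pM IL-6 for 5 hrs at 37 C; data scaled between 300 pM IL-6 and 125 nM JAK-inhibitor controls.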

[6] = target: Glucocorticoid receptor (Homo sapiens) (UniProt P04150); test: GR-GFP Redistribution (AID 450;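 active means compounds whose dose series gives a full or clear partial fitted curve of increased nuclear translocation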; further: potency means the concentration at half of the fitted maximal effect); conditions: U2OS GR-GFP nuclear translocation, laser cytometry, 2 h
[7] = target: Mitogen-activated protein kinase 10 (Mus musculus) (UniProt Q61831); test: JNK3 AlphaScreen Assay (AID 530); conditions: JNK3 lysate, c-Jun phosphorylation; series mostly up to 11.4 µM;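 further: kinase came from lysate of stimulated human HepG2 cells; signal reports phosphorylation of biotinylated GST-cJun 1-79 at Ser73 with 10 µM ATP; on the % scale 0 is the no-effect control and ±100 the full control effect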
In short: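 Biotinylated GST-cJun(1-79) served as substrate for JNK3 in HepG2 lysates stimulated with IL-1beta and TNF-alpha. ATP was 10 uM final, pH 7.6. Ser73 phosphorylation was quantified by AlphaScreen (680 nm excitation).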

[8] = target: 3',5'-cyclic-AMP phosphodiesterase 4B (Homo sapiens) (UniProt Q07343); test: qHTS Assay for Inhibitors of PDE-IV (AID 607; active means well fitted activation curve with a large enough effect in the main read-out, with a control signal flat, not every such curve was filed as active; further: % of control where 0% means no effect); conditions: HEK293 ACTOne CNG channel cells, membrane potential fluorescence; series mostly up to 22.9 µM
In short: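 The readout is membrane depolarisation from a cAMP-sensing CNG channel, detected with a potential dye at ex 535/em 590. Cells were HEK293-derived (endogenous PDE-IV) at 1000 cells/well, titrated up to 22.9 uM final.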

[9] = target: Cytochrome P450 2C9 (Homo sapiens) (UniProt P11712); test: qHTS Assay for Inhibitors and Substrates of Cytochrome P450 2C9 (AID 883; active means well fitted curve in the direction sought with a large enough effect; an effect the other way counts as inactive or inconclusive; further: potency means the concentration at half of the fitted maximal effect; nearly all actives have a fitted effect of over 60% in size); conditions: recombinant CYP2C9, luciferin-H luminescence, 60 min; series mostly up to 11.4 µM
In short: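 CYP2C9 deoxyluciferin hydroxylation, 37C, 60 min with NADPH regeneration; 10nM enzyme, 100uM Luciferin-H (KM). Glo detection reagent stopped reaction; luminescence normalized to sulphaphenazole (57uM) full inhibition.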

[10] = target: Cytochrome P450 3A4 (Homo sapiens) (UniProt P08684); test: qHTS Assay for Inhibitors and Substrates of Cytochrome P450 3A4 (AID 884; active means well fitted curve in the direction sought with a large enough effect; an effect the other way counts as inactive or inconclusive; further: potency means the concentration at half of the fitted maximal effect; nearly all actives have a fitted effect of over 50% in size); conditions: recombinant CYP3A4, Luciferin-PPXE luminescence; series mostly up to 57.1 µM
In short: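 Luminescent readout of luciferin produced by CYP3A4 (20 nM) dealkylation of Luciferin-PPXE, 25 uM (its KM). NADPH-driven reaction ran 60 min at RT after 10 min compound preincubation; data scaled to 57 uM ketoconazole as 100% inhibition.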

[11] = target: Cytochrome P450 3A4 (Homo sapiens) (UniProt P08684); test: qHTS Assay for Activators of Cytochrome P450 3A4 (AID 885; active means well fitted curve in the direction sought with a large enough effect; an effect the other way counts as inactive or inconclusive; further: nearly all actives have a fitted effect of over 65% in size); conditions: recombinant CYP3A4, Luciferin-PPXE luminescence, 60 min; series mostly up to 11.4 µM
In short: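 Activators are scored by enhanced luminescence from CYP3A4 conversion of luciferin-PPXE (25uM, equal to KM) to luciferin, after 60 min at RT with an NADPH-regenerating system.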

[12] = target: Cytochrome P450 2C19 (Homo sapiens) (UniProt P33261); test: qHTS Assay for Inhibitors and Substrates of Cytochrome P450 2C19 (AID 899; active means well fitted curve in the direction sought with a large enough effect; an effect the other way counts as inactive or inconclusive; further: nearly all actives have a fitted effect of over 60% in size; further: potency means the concentration at half of the fitted maximal effect); conditions: recombinant CYP2C19, luciferin-H EGE luminescence; series mostly up to 11.4 µM
In short: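 In 50mM KPO4, the reaction held 5nM enzyme and KM-level (10uM) Luciferin-H EGE; it ran 60 min at 37C after NADPH regeneration and a 10 min compound preincubation. Luminescence values were scaled to 57uM ketoconazole as complete inhibition.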

[13] = target: Cytochrome P450 2D6 (Homo sapiens) (UniProt P10635); test: qHTS Assay for Inhibitors and Substrates of Cytochrome P450 2D6 (AID 891; active means well fitted curve in the direction sought with a large enough effect; an effect the other way counts as inactive or inconclusive; further: potency means the concentration at half of the fitted maximal effect; nearly all actives have a fitted effect of over 60% in size); conditions: recombinant CYP2D6, luciferin-ME EGE luminescence; series mostly up to 11.4 µM
In short: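 Luminescent read-out of luciferin formed by 5 nM human CYP2D6 demethylating 30 uM Luciferin-ME EGE (Km level) over 60 min at room temperature after NADPH regeneration addition. Data normalized to full inhibition by 1.43 uM quinidine.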

[14] = target: Glucocorticoid receptor (Homo sapiens) (UniProt P04150); test: GR-EFC Redistribution (AID 451; calls by dose curve; further: potency means the concentration at half of the fitted maximal effect); conditions: CHO-K1 GR-EFC translocation, beta-gal luminescence, 2 h
In short: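 CHO-K1 cells stably expressing nuclear-localized β-gal enzyme acceptor and GR fused C-terminally to the enzyme donor fragment; ligand-driven nuclear translocation restores β-gal by complementation. Compounds titrated up to 46 uM final, 2 h at 37 °C; luminescence read.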

[15] = qHTS Assay for Identification of Small Molecule Agonists for Hypoxia Response Element Signaling Pathway (AID 914; active means well fitted activation curve with a large enough effect in the signal ratio, with a control signal flat, not every such curve was filed as active; the % refers to the signal ratio; further: % of control where 0% means no effect); conditions: ME-180 (cervical carcinoma) HRE-bla reporter, beta-lactamase ratio, CoCl2, 17 h; activation: hits give high values
In short: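 qHTS titration; ME-180 HRE-bla cells; EC50 CoCl2 co-treatment, 17 h at 37 degrees Celsius; CCF4 dye, ex 405nm, em 460nm and 530nm; %Activity from ratio; AC50.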

Sequence of Cytochrome P450 2C9 (Homo sapiens) (P11712 whole entry, looked up): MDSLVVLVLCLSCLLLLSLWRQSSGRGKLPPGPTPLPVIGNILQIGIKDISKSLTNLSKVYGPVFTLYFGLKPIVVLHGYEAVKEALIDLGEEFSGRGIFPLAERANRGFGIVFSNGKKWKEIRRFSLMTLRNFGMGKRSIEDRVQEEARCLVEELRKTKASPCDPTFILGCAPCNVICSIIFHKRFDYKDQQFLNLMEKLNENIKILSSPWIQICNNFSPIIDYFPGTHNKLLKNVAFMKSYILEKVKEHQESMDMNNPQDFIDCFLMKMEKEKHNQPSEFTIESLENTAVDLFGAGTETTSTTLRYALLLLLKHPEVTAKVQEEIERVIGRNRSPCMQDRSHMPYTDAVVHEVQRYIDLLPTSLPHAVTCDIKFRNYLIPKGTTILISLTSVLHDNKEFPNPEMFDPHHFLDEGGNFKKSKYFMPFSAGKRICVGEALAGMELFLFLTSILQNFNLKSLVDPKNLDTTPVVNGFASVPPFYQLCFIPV
Sequence of Cytochrome P450 3A4 (Homo sapiens) (P08684 whole entry, looked up): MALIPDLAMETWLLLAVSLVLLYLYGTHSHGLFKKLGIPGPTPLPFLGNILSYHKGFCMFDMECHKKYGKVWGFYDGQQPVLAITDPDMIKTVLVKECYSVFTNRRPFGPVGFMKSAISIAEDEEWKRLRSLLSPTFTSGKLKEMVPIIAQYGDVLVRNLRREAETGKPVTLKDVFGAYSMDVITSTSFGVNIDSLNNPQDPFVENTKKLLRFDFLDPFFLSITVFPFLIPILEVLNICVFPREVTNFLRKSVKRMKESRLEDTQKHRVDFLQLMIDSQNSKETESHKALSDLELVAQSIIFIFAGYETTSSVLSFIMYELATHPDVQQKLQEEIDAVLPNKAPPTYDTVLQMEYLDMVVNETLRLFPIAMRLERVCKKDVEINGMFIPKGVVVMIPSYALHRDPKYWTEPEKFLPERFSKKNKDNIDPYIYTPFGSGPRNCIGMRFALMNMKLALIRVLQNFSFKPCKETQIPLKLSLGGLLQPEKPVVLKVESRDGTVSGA
Sequence of Cytochrome P450 1A2 (Homo sapiens) (P05177 whole entry, looked up): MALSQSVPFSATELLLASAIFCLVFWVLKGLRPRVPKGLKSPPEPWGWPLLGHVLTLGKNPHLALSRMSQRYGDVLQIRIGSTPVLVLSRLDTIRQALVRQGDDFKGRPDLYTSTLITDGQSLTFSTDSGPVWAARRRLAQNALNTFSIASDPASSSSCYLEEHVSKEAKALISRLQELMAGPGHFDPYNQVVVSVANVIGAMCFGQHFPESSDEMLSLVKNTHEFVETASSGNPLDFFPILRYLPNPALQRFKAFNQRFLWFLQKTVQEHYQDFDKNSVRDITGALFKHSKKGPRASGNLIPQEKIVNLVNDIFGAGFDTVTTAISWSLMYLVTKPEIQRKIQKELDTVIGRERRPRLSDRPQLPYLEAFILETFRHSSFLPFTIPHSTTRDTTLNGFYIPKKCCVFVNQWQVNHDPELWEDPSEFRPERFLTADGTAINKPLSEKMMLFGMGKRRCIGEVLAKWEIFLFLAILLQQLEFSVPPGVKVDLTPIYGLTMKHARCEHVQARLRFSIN
Sequence of Cytochrome P450 2C19 (Homo sapiens) (P33261 whole entry, looked up): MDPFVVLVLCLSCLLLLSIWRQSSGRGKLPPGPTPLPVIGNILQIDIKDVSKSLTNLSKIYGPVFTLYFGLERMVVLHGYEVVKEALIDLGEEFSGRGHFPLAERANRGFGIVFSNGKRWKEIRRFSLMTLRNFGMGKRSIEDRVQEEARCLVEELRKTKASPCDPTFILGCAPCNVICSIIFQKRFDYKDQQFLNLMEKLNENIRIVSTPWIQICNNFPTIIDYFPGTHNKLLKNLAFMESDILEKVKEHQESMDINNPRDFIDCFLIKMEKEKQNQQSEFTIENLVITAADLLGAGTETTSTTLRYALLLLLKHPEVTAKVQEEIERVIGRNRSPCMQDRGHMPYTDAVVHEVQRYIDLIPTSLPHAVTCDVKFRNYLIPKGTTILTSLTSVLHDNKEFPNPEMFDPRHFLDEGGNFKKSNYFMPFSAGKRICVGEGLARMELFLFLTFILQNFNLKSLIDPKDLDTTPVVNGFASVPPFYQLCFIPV
Sequence of 3',5'-cyclic-AMP phosphodiesterase 4B (Homo sapiens) (Q07343 whole entry, looked up): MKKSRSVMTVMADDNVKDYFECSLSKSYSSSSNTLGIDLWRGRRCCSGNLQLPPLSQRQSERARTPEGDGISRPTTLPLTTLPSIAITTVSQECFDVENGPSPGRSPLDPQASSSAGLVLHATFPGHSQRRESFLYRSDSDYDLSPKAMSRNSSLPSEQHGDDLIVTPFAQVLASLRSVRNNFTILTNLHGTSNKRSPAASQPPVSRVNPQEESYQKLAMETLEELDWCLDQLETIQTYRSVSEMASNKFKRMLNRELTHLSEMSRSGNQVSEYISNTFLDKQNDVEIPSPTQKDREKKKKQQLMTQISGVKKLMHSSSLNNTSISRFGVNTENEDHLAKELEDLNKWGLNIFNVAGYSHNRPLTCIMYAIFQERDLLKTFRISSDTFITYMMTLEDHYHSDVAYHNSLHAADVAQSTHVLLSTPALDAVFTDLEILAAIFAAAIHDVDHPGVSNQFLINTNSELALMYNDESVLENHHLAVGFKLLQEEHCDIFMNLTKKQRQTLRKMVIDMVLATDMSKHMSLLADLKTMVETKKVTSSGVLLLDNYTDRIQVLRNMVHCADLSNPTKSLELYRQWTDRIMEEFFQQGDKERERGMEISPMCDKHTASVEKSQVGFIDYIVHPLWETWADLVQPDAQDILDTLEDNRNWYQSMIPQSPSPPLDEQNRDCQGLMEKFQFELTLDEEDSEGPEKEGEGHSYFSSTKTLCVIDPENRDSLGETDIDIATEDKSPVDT
Sequence of Lysosomal acid glucosylceramidase (Homo sapiens) (P04062 whole entry, looked up): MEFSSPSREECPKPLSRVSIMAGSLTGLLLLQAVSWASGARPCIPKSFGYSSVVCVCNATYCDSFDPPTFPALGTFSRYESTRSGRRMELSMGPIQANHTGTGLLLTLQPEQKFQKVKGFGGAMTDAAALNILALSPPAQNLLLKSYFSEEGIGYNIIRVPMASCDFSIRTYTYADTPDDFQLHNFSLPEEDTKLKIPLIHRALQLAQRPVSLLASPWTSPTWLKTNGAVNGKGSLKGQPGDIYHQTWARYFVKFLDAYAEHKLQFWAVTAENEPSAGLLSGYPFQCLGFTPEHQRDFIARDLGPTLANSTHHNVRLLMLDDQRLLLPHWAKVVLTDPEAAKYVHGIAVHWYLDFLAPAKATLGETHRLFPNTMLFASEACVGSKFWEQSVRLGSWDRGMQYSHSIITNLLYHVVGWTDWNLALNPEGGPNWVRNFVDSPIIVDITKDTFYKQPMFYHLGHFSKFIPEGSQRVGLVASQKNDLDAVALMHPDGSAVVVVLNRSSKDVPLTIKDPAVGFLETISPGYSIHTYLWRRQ
Sequence of Glucocorticoid receptor (Homo sapiens) (P04150 whole entry, looked up, the tested form may be a part): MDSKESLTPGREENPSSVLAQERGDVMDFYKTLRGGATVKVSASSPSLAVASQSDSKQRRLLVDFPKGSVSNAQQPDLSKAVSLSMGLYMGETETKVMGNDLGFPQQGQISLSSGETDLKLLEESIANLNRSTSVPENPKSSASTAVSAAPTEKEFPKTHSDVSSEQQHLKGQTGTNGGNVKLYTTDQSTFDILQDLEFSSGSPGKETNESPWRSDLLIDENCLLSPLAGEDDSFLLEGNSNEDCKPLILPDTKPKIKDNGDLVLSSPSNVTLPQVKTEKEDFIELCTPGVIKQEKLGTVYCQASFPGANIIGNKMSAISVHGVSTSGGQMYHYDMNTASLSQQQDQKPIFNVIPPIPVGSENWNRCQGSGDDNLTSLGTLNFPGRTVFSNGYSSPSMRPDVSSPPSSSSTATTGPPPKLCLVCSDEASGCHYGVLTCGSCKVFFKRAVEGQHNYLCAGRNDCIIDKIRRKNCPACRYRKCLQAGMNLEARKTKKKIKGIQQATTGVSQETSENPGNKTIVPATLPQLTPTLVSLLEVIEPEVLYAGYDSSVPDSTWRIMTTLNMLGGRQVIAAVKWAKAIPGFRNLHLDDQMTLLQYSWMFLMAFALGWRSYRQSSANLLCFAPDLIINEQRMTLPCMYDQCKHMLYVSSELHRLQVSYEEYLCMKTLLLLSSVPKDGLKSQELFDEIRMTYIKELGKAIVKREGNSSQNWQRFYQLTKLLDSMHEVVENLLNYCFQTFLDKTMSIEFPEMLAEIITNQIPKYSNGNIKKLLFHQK
Sequence of Cytochrome P450 2D6 (Homo sapiens) (P10635 whole entry, looked up): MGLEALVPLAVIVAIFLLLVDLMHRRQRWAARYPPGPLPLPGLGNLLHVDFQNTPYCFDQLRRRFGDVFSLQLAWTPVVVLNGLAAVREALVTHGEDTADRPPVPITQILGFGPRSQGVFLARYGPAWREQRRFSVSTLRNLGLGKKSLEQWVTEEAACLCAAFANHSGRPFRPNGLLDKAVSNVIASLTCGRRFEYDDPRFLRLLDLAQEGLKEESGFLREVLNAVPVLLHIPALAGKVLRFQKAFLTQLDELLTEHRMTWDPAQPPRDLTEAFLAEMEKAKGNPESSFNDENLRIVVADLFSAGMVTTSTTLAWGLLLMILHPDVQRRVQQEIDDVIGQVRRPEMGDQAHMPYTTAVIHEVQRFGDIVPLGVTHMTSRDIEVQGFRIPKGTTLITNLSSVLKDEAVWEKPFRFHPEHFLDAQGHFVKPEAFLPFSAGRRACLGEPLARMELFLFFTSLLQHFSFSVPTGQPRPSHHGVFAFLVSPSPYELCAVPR

CCN1CCCCC(=N/O)/C(=N/O)CCCC1
inactive: Potency [1] > 11.4 µM | activity change, negative = inhibition [2] -1.64% | Potency [3] | activity change, negative = inhibition [4] -10.8% | activity, negative = inhibition [5] 2.5% | Potency [6] > 46 µM | Potency [7] | Potency [8]

c1cc(CSSCc2ccncc2)ccn1
active: Potency [3] 2 µM | Potency [9] 1.58 µM | Potency [10] 2.51 µM | Potency [12] 1.26 µM
inactive: Potency [1] > 11.4 µM | activity change, negative = inhibition [2] -3.12% | activity change, negative = inhibition [4] 12.2% | activity, negative = inhibition [5] -6.55% | Potency [6] > 46 µM | Potency [7] | Potency [8] | Potency [11]

C/C(=N/O)c1ccc2cc(Br)c3ccccc3c2c1
active: Potency [13] 0.0251 µM
inactive: Potency [1] > 11.4 µM | activity change, negative = inhibition [2] 15% | activity change, negative = inhibition [3] -13.6% [at 2.29 µM] | activity change, negative = inhibition [4] 1.9% | activity, negative = inhibition [5] -6.91% | Potency [6] > 46 µM | Potency [7] | Potency [8]

S=C1N[C@H](c2ccccc2)N[C@H](c2ccccc2)S1
inactive: Potency [1] > 11.4 µM | activity change, negative = inhibition [2] -0.71% | activity change, negative = inhibition [4] -21.2% | activity, negative = inhibition [5] -1.19% | Potency [6] > 46 µM | Potency [7] | Potency [8] | Potency [11]
active: Potency [3] 3.16 µM | Potency [9] 2 µM | Potency [12] 3.98 µM

CN(CCc1ccccn1)c1ccc2c(c1)C(=O)c1ccccc1-2
inactive: Potency [1] > 2.29 µM | activity change, negative = inhibition [2] 7.03% | activity change, negative = inhibition [4] 0.0317% | activity, negative = inhibition [5] -7.39% | Potency [6] > 46 µM | Potency [14] > 9.22 µM | Potency [8] | Potency [11]
active: Potency [3] 0.158 µM | Potency [12] 2.51 µM

O=C(Nc1cccc(Cl)c1)Nn1cnnc1
active: Potency [3] 3.16 µM
inactive: Potency [1] > 11.4 µM | activity change, negative = inhibition [2] 0.989% | activity change, negative = inhibition [4] -6.38% | activity, negative = inhibition [5] -6.44% | Potency [6] > 46 µM | Potency [7] | Potency [8] | Potency [11]

O=C(O)c1cc(-c2ccc3cc4c(cc3c2)OCO4)nc2ccccc12
inactive: Potency [1] > 11.4 µM | activity change, negative = inhibition [2] -11% | activity change, negative = inhibition [4] -22.2% | activity, negative = inhibition [5] -8.03% | Potency [6] > 46 µM | Potency [7] | Potency [8]
active: Potency [3] 3.16 µM

NC(N)=N[C@@H]1C(O)[C@H](N=C(N)N)[C@@H](O)C(O)[C@H]1O (stereo partly specified)
inactive: Potency [1] > 11.4 µM | activity change, negative = inhibition [2] -5.59% | activity change, negative = inhibition [3] -4.9% [at 2.29 µM] | activity change, negative = inhibition [4] 13.4% | activity, negative = inhibition [5] -0.855% | Potency [6] > 46 µM | Potency [7] | Potency [8]

Cc1ccc(S(=O)(=O)Oc2cc(S(=O)(=O)O)cc3cc(S(=O)(=O)O)cc(N)c23)cc1
inactive: Potency [1] > 11.4 µM | activity change, negative = inhibition [2] 8.2% | activity change, negative = inhibition [4] 1.61% | activity, negative = inhibition [5] 11.7% | Potency [6] > 46 µM | Potency [7] | Potency [8] | activation [15] -7.4%
active: Potency [3] 2 µM

C[Si](C)(c1ccc(C(=O)O)cc1)c1ccc(C(=O)O)cc1
inactive: Potency [1] > 11.4 µM | activity change, negative = inhibition [2] -1.98% | Potency [3] | activity change, negative = inhibition [4] -2.05% | activity, negative = inhibition [5] 14.2% | Potency [6] > 46 µM | Potency [7] | Potency [8]

CN(C)CC(CN(C)C)c1ccccn1
inactive: Potency [1] > 11.4 µM | activity change, negative = inhibition [2] 3.76% | Potency [3] | activity change, negative = inhibition [4] 10.8% | activity, negative = inhibition [5] 1.27% | Potency [6] > 46 µM | Potency [7] | Potency [8]

Cn1c(=O)c2[nH]c(CSCc3ccccc3)nc2n(C)c1=O
inactive: Potency [1] > 11.4 µM | activity change, negative = inhibition [2] 12.7% | activity change, negative = inhibition [3] -15.4% [at 2.29 µM] | activity change, negative = inhibition [4] 8.43% | activity, negative = inhibition [5] 4.21% | Potency [6] > 46 µM | Potency [14] > 9.22 µM | Potency [8] | Potency [12]

OCCNc1ncnc2nc[nH]c12
inactive: Potency [1] > 11.4 µM | activity change, negative = inhibition [2] 7.92% | Potency [3] | activity change, negative = inhibition [4] 9% | activity, negative = inhibition [5] 2.92% | Potency [6] > 46 µM | Potency [7] | Potency [8] | Potency [11]

Cc1c(N2CCCC2)cc2c(c1NC(=O)c1ccccc1Cl)C(C)(C)CC2(C)C
inactive: Potency [1] > 11.4 µM | activity change, negative = inhibition [2] -3.93% | activity change, negative = inhibition [3] -13.1% [at 2.29 µM] | activity change, negative = inhibition [4] -10.2% | activity, negative = inhibition [5] -9.5% | Potency [6] > 46 µM | Potency [7] | Potency [8] | Potency [11]
active: Potency [12] 0.794 µM

CN(C)S(=O)(=O)c1nc(Cl)c2[nH]cnc2n1
inactive: Potency [1] > 11.4 µM | activity change, negative = inhibition [2] 1.09% | Potency [3] | activity change, negative = inhibition [4] 17.4% | activity, negative = inhibition [5] -1.44% | Potency [14] > 9.22 µM | Potency [7] | Potency [8]

Nc1c(S(=O)(=O)O)cc(Nc2cccc(S(N)(=O)=O)c2)c2c1C(=O)c1ccccc1C2=O
inactive: Potency [1] > 11.4 µM | activity change, negative = inhibition [2] 26% | activity change, negative = inhibition [4] -26.6% | activity, negative = inhibition [5] 2.62% | Potency [6] > 46 µM | Potency [14] > 9.22 µM | Potency [8] | Potency [11]
active: Potency [3] 3.98 µM | Potency [9] 3.16 µM

Reference: PubChem BioAssay (NCATS)
